Assay results published in PubChem BioAssay (Tox21).
Results filed as inconclusive are left out. Activity calls are given as the source filed them. Unless noted, calls follow the shape of the dose curve; as a rule, active = well fitted curve in the direction sought with a large enough effect in the repeat runs; inconclusive = weak or mixed curves; inactive = no such curve, though single readings can be large; an effect the other way counts as inactive or inconclusive.

Legend:
[1] = qHTS assay to identify small molecule antagonists of the estrogen related receptor (ERR) signaling pathway from Tox21 library - cell viability counter screen (AID 1224834); also: nearly all actives have a fitted effect of over 30% in size
How it was run: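 ERR reporter cells, 2,000 per well, rested 6 h, then exposed to compound in DMSO for 17.5 hours at 37 C. Viability read as fluorescence after 30 min with CellTiter-Fluor.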

[2] = molecular target: Luciferin 4-monooxygenase (Photinus pyralis) (UniProt P08659); experiment: qHTS assay to identify small molecule inhibitors of firefly luciferase (AID 1224835); also: series mostly up to about 120 µM; nearly all actives have a fitted effect of over 25% in size
How it was run: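 Quantitative HTS format; KM concentrations of both substrates. Purified P. pyralis FLuc activity quantified from luminescence images.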

[3] = qHTS assay to identify small molecule agonists of the constitutive androstane receptor (CAR) signaling pathway - cell viability counter screen (AID 1224836); also: series mostly up to about 92 µM; nearly all actives have a fitted effect of over 45% in size
How it was run: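 Using CellTiter-Fluor, viability of HepG2 cells harbouring hCAR and CYP2B6-2.2kb was measured following 23 h incubation with a 15-concentration compound series plus PK11195 (0.75 uM final).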

[4] = qHTS assay to identify small molecule antagonists of the constitutive androstane receptor (CAR) signaling pathway - cell viability counter screen (AID 1224837); also: series mostly up to about 92 µM; nearly all actives have a fitted effect of over 45% in size
How it was run: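 HepG2 cells stably carrying hCAR and CYP2B6-2.2kb reporter, stimulated with 50 nM CITCO and compounds at 15 concentrations for 23 h at 37 C. Viability measured by CellTiter-Fluor fluorescence.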

[5] = molecular target: Nuclear receptor subfamily 1 group I member 3 (Homo sapiens) (UniProt Q14994); experiment: qHTS assay to identify small molecule antagonists of the constitutive androstane receptor (CAR) signaling pathway (AID 1224838); also: nearly all actives have a fitted effect of over 40% in size
How it was run: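 HepG2 cells stably carrying hCAR and a CYP2B6-2.2kb luciferase reporter, seeded 4 hrs before compound (15 concentrations). Stimulated with 50 nM CITCO for 24 hr at 37 C. ONE-Glo luminescence read after 30 min at room temperature.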

[6] = molecular target: Nuclear receptor subfamily 1 group I member 3 (Homo sapiens) (UniProt Q14994); experiment: qHTS assay to identify small molecule agonists of the constitutive androstane receptor (CAR) signaling pathway (AID 1224839); also: series mostly up to about 92 µM; nearly all actives have a fitted effect of over 15% in size
How it was run: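 Double-stable HepG2 cells (hCAR, CYP2B6-2.2kb) seeded 4 h before compound addition. Exposure 24 h with 0.75 uM PK11195 final. Luciferase detected by ONE-Glo.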

[7] = qHTS assay to identify small molecule antagonists of the estrogen related receptor signaling pathway with the pleiotropic PPARgamma coactivator (PGC) from Tox21 10K library - cell viability counter screen (AID 1224840; active = well fitted cell-killing curve with a large enough effect in the repeat runs, not every such curve was filed as active; also: nearly all actives have a fitted effect of over 40% in size)
How it was run: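 PGC/ERR cells (2,000/well) plated 6 h, then compound-treated for 17.5 h at 37 C. Viability measured by CellTiter-Fluor fluorescence after 30 min at 37 C, multiplexed with the pathway assay.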

[8] = molecular target: Thyrotropin receptor (Homo sapiens) (UniProt P16473); experiment: qHTS assay to identify small molecule agonists of the thyroid stimulating hormone receptor (TSHR) signaling pathway (AID 1224843; calls by dose curve; also: nearly all actives have a fitted effect of over 45% in size)
How it was run: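 Cell line HEK293 with TSHR; density 800/well. Exposure 30 min RT. Readout HTRF cAMP (cAMP-d2/anti-cAMP-cryptate), 1 h RT before reading.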

[9] = qHTS assay to identify small molecule agonists of the hypoxia (HIF-1) signaling pathway - cell viability counter screen (AID 1224844; calls by dose curve; also: nearly all actives have a fitted effect of over 50% in size)
How it was run: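 HRE-bla ME-180 cells, 2,000/well in 0.5% dialyzed FBS medium, treated 17 h at 37C with compounds. Viability read in the same wells as the bla reporter, by CellTiter-Glo luminescence after 30 min at room temperature.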

[10] = qHTS assay to identify small molecule agonists of the hypoxia (HIF-1) signaling pathway (AID 1224846; active = well fitted activation curve with a large enough effect in the signal ratio in the repeat runs, not every such curve was filed as active; the % refers to the signal ratio)
How it was run: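 HRE-bla ME-180 beta-lactamase reporter cells in medium with 0.5% dialyzed FBS, pre-incubated 5 h then exposed to compounds 17 h at 37C, 5% CO2; reporter induction read with CCF4-AM FRET substrate.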

[11] = qHTS assay to identify small molecule agonists of H2AX - cell viability counter screen (AID 1224847; calls by dose curve; also: top concentration of the series differs between compounds; nearly all actives have a fitted effect of over 30% in size)
How it was run: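 Quantitative HTS viability measurement: CHO-K1 wild-type cells in serum (10% FBS) medium, short 3 hr drug exposure at 37C with 0.76% DMSO, CellTiter-Glo luminescent detection.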

[12] = qHTS RealTime-Glo MT Cell Viability Assay in HepG2 cells - 24 hour (AID 1224867); also: nearly all actives have a fitted effect of over 50% in size
How it was run: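 Cells + NanoLuc/prosubstrate dispensed (600 cells/well) → 5 h at 37 C/5% CO2 → compounds in DMSO transferred → 40 h incubation at 37 C, luminescence read at 0, 8, 16, 24, 32, 40 h.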

[13] = A CellTox Green Cytotoxicity Assay to monitor cytotoxicity in HEK293 cells - 0 hour (AID 1224869); also: nearly all actives have a fitted effect of over 50% in size
How it was run: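 HEK293 cells, 600/well, were preincubated 5 hours and then exposed to compounds at 37 C for up to 40 hours. A cell-impermeant cyanine dye staining dead-cell DNA was read by fluorescence at 0, 8, 16, 24, 32 and 40 h time points.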

[14] = qHTS RealTime-Glo MT Cell Viability Assay in HepG2 cells - 40 hour (AID 1224870); also: nearly all actives have a fitted effect of over 50% in size
How it was run: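 HepG2 cells mixed with RealTime-Glo MT reagents (NanoLuc plus cell-permeant prosubstrate) were seeded at 600 cells/well, incubated 5 h at 37 C/5% CO2, then pinned with compounds in DMSO; nonlytic luminescence tracked viability during 40 h treatment.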

[15] = qHTS assay to identify small molecule agonists of H2AX (AID 1224845; active = well fitted activation curve with a large enough effect in the signal ratio in the repeat runs, not every such curve was filed as active; the % refers to the signal ratio)
How it was run: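 Wild-type CHO-K1 cells plated overnight, then exposed 3 hr at 37C to compounds at 15 concentrations (0.76% DMSO). Lysed, then HTRF anti-pH2AX(S139)-cryptate/anti-H2AX-d2 detection after 24 hr at room temperature; emissions 665 and 620 nm.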

[16] = qHTS RealTime-Glo MT Cell Viability Assay in HEK293 cells - 32 hour (AID 1224868)
How it was run: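 Tox21 10K qHTS, HEK293, 600 cells/well, RealTime-Glo reagent co-dispensed with cells; 5 h preincubation, compound by pintool, 37 C, luminescence at 0–40 h.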

Measured: Potency

Sequence of Nuclear receptor subfamily 1 group I member 3 (Homo sapiens) (Q14994 whole entry, looked up): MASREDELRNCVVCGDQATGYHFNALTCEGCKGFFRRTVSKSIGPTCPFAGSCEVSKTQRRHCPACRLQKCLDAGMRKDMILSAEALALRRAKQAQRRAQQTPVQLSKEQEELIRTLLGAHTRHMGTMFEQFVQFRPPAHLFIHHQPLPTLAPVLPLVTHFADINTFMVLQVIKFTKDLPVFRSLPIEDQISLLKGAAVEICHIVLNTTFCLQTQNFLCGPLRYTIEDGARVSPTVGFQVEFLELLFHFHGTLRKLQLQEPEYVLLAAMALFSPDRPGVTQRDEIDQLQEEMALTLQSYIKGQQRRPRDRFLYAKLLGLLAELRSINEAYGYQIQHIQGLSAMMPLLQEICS
Sequence of Luciferin 4-monooxygenase (Photinus pyralis) (P08659 whole entry, looked up): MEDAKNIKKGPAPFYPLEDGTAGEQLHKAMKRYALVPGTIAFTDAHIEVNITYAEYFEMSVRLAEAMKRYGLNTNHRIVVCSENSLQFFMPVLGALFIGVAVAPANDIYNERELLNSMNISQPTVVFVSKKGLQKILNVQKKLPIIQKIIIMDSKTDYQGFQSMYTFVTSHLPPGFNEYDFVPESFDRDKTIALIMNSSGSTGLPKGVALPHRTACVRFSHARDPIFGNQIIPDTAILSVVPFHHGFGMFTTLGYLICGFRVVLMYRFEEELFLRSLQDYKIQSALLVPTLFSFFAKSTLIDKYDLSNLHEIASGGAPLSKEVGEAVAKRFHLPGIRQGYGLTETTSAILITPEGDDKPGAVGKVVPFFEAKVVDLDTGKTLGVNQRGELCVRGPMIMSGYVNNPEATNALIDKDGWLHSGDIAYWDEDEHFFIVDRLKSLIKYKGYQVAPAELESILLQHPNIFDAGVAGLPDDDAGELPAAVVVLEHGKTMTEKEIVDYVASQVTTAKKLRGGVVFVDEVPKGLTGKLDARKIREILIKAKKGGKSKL
Sequence of Thyrotropin receptor (Homo sapiens) (P16473 whole entry, looked up): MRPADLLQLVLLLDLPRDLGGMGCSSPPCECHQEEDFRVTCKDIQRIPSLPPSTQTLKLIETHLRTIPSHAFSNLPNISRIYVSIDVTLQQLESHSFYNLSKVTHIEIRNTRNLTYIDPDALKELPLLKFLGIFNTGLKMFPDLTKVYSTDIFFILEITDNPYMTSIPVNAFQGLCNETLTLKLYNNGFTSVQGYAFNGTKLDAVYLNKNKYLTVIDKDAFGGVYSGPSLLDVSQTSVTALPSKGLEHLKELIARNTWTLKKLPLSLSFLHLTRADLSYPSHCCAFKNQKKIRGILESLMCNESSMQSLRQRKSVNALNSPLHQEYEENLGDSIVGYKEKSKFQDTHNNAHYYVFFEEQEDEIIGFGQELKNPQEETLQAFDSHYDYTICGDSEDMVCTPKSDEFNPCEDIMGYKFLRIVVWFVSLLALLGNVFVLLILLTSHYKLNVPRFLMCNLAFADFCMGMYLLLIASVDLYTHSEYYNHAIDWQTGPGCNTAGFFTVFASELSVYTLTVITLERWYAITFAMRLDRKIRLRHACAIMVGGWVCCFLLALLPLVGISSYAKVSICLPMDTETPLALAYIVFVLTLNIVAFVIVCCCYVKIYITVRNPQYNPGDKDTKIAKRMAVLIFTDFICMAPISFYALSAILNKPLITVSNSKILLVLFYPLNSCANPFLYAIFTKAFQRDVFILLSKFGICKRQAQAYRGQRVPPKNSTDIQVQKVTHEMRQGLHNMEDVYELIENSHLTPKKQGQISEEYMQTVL

CCCc1nn(C)c2c(=O)[nH]c(-c3cc(S(=O)(=O)N4CCN(C)CC4)ccc3OCC)nc12
not listed: [15] | [16]
inactive: all other assays above

C=C(C)C(=O)OCC1CCCO1 (stereo not drawn)
not listed: [8] | [16]
inactive: all other assays above

CCOC(=O)c1cnc2c(cnn2CC)c1NN=C(C)C
not listed: [8] | [10] | [11]
inactive: all other assays above

CC(C)(CCC(=O)O)C(=O)O
not listed: [8] | [15]
inactive: all other assays above

CC1=NS(=O)(=O)c2cc(Cl)ccc2N1
not listed: [10] | [11]
inactive: all other assays above

CCC(C)(CCCC(C)C)OC(C)=O (stereo not drawn)
not listed: [7] | [14] | [15]
inactive: all other assays above

O=C(c1ccccc1)C1(O)CCCCC1
not listed: [16]
inactive: all other assays above

Cc1onc(-c2c(Cl)cccc2Cl)c1C(=O)Cl
not listed: [8] | [15]
inactive: all other assays above

CC(C)C(=O)OC(=O)C(C)C
not listed: [7] | [12] | [15] | [16]
inactive: all other assays above
